A selection: hits, their analogues and other compounds. The true share with any hit is near 9.2%.
HPGD block = qHTS Assay for Inhibitors of HPGD (15-Hydroxyprostaglandin Dehydrogenase); Potency, µM, inactives show top-dose activity change, negative = inhibition, actives largely listed as inhibitors; 15-hydroxyprostaglandin dehydrogenase [NAD(+)] (Homo sapiens), P15428; purified HPGD, NADH fluorescence kinetic, PGE2 substrate; AID 894, 2007; actives 4.3% (n = 150,000); further: on the % scale 0 is the no-effect control and ±100 the full control effect
Target sequence (P15428 whole entry, looked up): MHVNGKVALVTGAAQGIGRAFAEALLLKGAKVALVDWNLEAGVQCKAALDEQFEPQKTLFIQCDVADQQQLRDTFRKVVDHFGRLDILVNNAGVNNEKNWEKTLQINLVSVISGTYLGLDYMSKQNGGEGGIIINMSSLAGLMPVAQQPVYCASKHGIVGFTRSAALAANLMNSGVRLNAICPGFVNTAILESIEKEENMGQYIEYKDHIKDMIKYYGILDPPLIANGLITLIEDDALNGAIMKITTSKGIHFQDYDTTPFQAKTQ
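20 nM HPGD preincubated 15 min at room temperature with compound in 50 mM Tris-HCl pH 8, 0.01% Tween 20. Started with 1 mM NAD+ and 30 uM prostaglandin E2; NADH fluorescence (360/450 nm) read 5 times over 30-s intervals, last minus first.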
KDM4E inh = qHTS Assay for Inhibitors of Human Jumonji Domain Containing 2E (JMJD2E); JMJD2E catalytic domain, FDH-coupled NADH fluorescence (FDH is formaldehyde dehydrogenase); Lysine-specific demethylase 4E (Homo sapiens), B2RXH2; actives 1.6% (n = 230,000); Potency, µM (titrated, usually from 57.1 µM), without a hit: top-dose activity change, negative = inhibition, most hits filed as inhibitors; AID 2147, 2009;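 further: 0% = wells with enzyme and -100% = buffer wells without enzyme; nearly all actives have a fitted effect of over 50% in size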
HTT aggregate = qHTS Multiplex Assay to Identify Dual Action Probes in a Cell Model of Huntington: Aggregate Formation (GFP). PC12 HttQ103-GFP aggregates, Acumen cytometry, 40 h. AID 1688, 2009. Potency, µM (top dose mostly 46.1 µM), without a hit: top-dose activity change, negative = inhibition, actives largely listed as inhibitors. actives 1.1% (n = 220,000); active means well fitted curve in the direction sought with a large enough effect; inconclusive means small, poorly fitted or top-dose-only effect, or another doubt; inactive means no such curve, though single readings can be large; an effect the other way counts as inactive or inconclusive; further: on the % scale 0 is the no-effect control and ±100 the full control effect; nearly all actives have a fitted effect of over 60% in size
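PC12 cells with ecdysone-inducible HTT exon1 Q103-GFP, induced by 100 nM tebufenozide, given compounds in a concentration series. GFP aggregates (1–25 um, 6 SD above background) counted in lysates by laser-scanning cytometry, 488 nm excitation.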
HTT ATP protect = qHTS Multiplex Assay to Identify Dual Action Probes in a Cell Model of Huntington: Cytoprotection (ATP); PC12 HTT-Q103 induced, cytoprotection, ATP luminescence, 40 h; Potency, µM (doses to about 56.4 µM), for the others: cytoprotection (ATP increase), usual class: activators; actives 0.14% (n = 230,000); AID 1471, 2008; active means well fitted curve in the direction sought with a large enough effect; inconclusive means small, poorly fitted or top-dose-only effect, or another doubt; inactive means no such curve, though single readings can be large; an effect the other way counts as inactive or inconclusive; further: % of control where 0% means no effect; nearly all actives have a fitted effect of over 45% in size
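Compounds added alongside 100 nM tebufenozide, which induces toxic Q103 huntingtin exon 1-GFP in stable PC12 cells; surviving cells quantified by luminescent ATP measurement. Medium: phenol red-free DMEM, 5% equine and 5% calf serum.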
Lamin A splicing = qHTS Assay for Modulators of Lamin A Splicing | Potency, µM (titrated, usually from 46.1 µM), inactives show at the highest dose ratio change, negative = inhibition, usual class: inhibitors | actives 0.01% (n = 200,000) | HeLa LMNA splicing GFP/RFP minigene ratio, 48 h | AID 1487, 2009; active means well fitted inhibition curve with a large enough effect in the signal ratio, with a control signal flat, not every such curve was filed as active; inconclusive means small, poorly fitted or top-dose-only effect, or effect the other way, or a change in a side signal; the % refers to the signal ratio; further: on the % scale 0 is the no-effect control and ±100 the full control effect
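S3 HeLa cells stably expressing lamin A-EGFP splicing minigene plus DsRed2, 600 cells/well, 48 h compound exposure at 37C. Laser-scanning cytometry; analysed as GFP (500-530 nm)/RFP (575-640 nm) total intensity ratio; 0.5% DMSO vehicle.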
ALDH1A1 block = qHTS Assay for Inhibitors of Aldehyde Dehydrogenase 1 (ALDH1A1); Potency, µM (top dose mostly 75.3 µM), inactives show top-dose activity, negative = inhibition, most hits filed as inhibitors; Purified ALDH1A1, NADH fluorescence, propionaldehyde substrate; actives 7.3% (n = 220,000); Aldehyde dehydrogenase 1A1 (Homo sapiens), P00352;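 further: plate controls were no enzyme wells and a reference inhibitor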
Target sequence (P00352 whole entry, looked up): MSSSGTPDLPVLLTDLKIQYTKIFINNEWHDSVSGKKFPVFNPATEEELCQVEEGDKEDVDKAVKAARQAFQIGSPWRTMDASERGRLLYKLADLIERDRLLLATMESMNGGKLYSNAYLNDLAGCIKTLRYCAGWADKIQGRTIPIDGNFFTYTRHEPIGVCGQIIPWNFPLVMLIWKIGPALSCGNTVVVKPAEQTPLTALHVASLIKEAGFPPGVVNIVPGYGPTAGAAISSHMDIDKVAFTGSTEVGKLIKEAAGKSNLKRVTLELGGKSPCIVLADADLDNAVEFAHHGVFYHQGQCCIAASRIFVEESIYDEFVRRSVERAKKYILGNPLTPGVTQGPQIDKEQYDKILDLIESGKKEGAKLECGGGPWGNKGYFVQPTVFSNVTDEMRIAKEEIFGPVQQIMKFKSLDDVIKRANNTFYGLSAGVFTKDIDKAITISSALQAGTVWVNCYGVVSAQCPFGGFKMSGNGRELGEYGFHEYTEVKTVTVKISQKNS
* hit, by the source's call; ? = inconclusive; . = not tested or not shown; ! = not confirmed by another sample; [ ] = dose if it differs, or a comment. Unless noted, the call rests on the fitted dose curve; in most records, active means well fitted inhibition curve with a large enough effect (not every such curve was filed as active); inconclusive means small, poorly fitted or top-dose-only effect, or another doubt; inactive means no such curve, though single readings can be large or run the other way. Potency means the concentration at half of the fitted maximal effect.

SMILES	HPGD block	KDM4E inh	HTT aggregate	HTT ATP protect	Lamin A splicing	ALDH1A1 block
CC1CCCCN1C(=O)CSc1nc2ccsc2c(=O)n1Cc1ccccn1 (stereo unspecified)	-13%	3%	1%	-26%	0%	16µM*
CN(C)/C=C1\SC(=S)N(N2C(=O)C3C4C=CC(C4)C3C2=O)C1=O (stereo unspecified)	.	6%	16%	-3%[10 µM]	5%[46 µM]	8%
Clc1ncnc2scc(C3COc4ccccc4O3)c12 (stereo unspecified)	28µM*	-3%	?	-22%[10 µM]	-18%	18µM*
COC(=O)C1=C(C)OC(N)=C(C#N)C1c1cc2cccc(C)c2nc1Cl (stereo unspecified)	.	?	9%[9.22 µM]	?	.	28µM*
Nc1nonc1-n1nnc(C(=O)N/N=C/c2ccccc2)c1CSc1ccccc1	.	9%	-16%[9.22 µM]	0%[10 µM]	.	.
CCN(CC)S(=O)(=O)c1ccc(-n2cnnn2)c(C)c1	-5%	5%	-8%[9.22 µM]	-17%	0%	?
Cc1nn(-c2ccccc2)nc1C(=O)Oc1cc(C(F)(F)F)nn1-c1ccccc1	.	?	8%[9.22 µM]	0%[10 µM]	.	?
N/C(=N\OC(=O)/C=C/c1ccccc1)c1ccncc1	.	6%	10%	-9%	.	3%
CCOc1ccc(CNC(=O)C2CCCN(S(=O)(=O)c3ccc4c(ccn4C)c3)C2)cc1 (stereo unspecified)	.	.	.	.	6%[46 µM]	.
Cc1ccc(S(=O)(=O)NC(C(=O)Oc2ccc3c(C(F)(F)F)cc(=O)oc3c2)c2ccccc2)cc1 (stereo unspecified)	?	32µM*	-12%	2%[10 µM]	?	-6%
O=[N+]([O-])c1cc(Br)cc(/C=N/n2cnnc2)c1O	.	12%	?	-16%[10 µM]	.	?
O=C1NC(=S)S/C1=C1\Sc2ccccc2N1CCCS(=O)(=O)O	25µM*	-7%	-7%	-10%[10 µM]	9%	25µM*
Cc1ccc(-c2csc3ncnc(NCCN4CCOCC4)c23)cc1	5%	3%	-32%	-36%	?	7%
O=C(NCc1ccccc1Cl)C1CCC(CNS(=O)(=O)c2ccc(Cl)cc2)CC1 (stereo unspecified)	.	.	.	.	19%[46 µM]	.
Cc1onc(-c2ccccc2)c1-c1ccnn1S(=O)(=O)c1ccc(Cl)cc1	.	-5%	-2%[9.22 µM]	14%[10 µM]	.	7.9µM*
COc1cccc2cc(C(=O)N3CCC(C)CC3)c(=O)oc12	13µM*	-26%	3%	11%	2%	?
CCC(CC)C(=O)OCC(=O)NC12CC3CC(CC(C3)C1)C2	-18%	1%	-3%	-13%	6%	?
COc1ccc(N=C2SC(CC(=O)Nc3ccccc3)C(=O)N2Cc2ccccn2)cc1 (stereo unspecified)	.	-6%	9%	?	?	2.2µM*
CCCCOCCCNC(=S)Nc1ccc(S(=O)(=O)N2CCOCC2)cc1	.	?	8%[9.22 µM]	2%[10 µM]	.	.
CN(C)/C=N/c1sc2c(c1C#N)CCCCC2	-24%	-8%	23%	.	?	4µM*
CN(C)S(=O)(=O)c1ccc(/C(O)=C2/C(=O)C(=O)N(Cc3cccnc3)C2c2ccncc2)cc1 (stereo unspecified)	-13%	-28%	-6%	4%	4%	14µM*
Cc1ccc(NC(=O)c2ccc(Nc3c([N+](=O)[O-])cc([N+](=O)[O-])cc3[N+](=O)[O-])cc2)cc1	-7%	-7%	?	.	?	0.56µM*
CSc1ncccc1C(=O)OCc1ccccc1Cl	.	4%	?	-10%	-4%[46 µM]	?
Cc1csc(SCC(=O)Nc2cc(S(=O)(=O)N3CCOCC3)ccc2N2CCOCC2)n1	.	7%	5%[9.22 µM]	1%[10 µM]	.	.
Cc1ccc(/C=C/C(=O)N2CCCC(C(N)=O)C2)o1 (stereo unspecified)	.	-4%	-10%[9.22 µM]	-4%[10 µM]	.	14µM*
SMILES	HPGD block	KDM4E inh	HTT aggregate	HTT ATP protect	Lamin A splicing	ALDH1A1 block
Cc1cccc(NC(=O)CSc2nc3ccc(NC(=O)c4ccccc4)cc3s2)c1	.	.	.	.	31%[46 µM]	.
CN(C)CCCN1C(=O)c2cccc3c(Br)ccc(c23)C1=O	.	?	-20%	-42%	?	22µM*
Cc1ccc(NNC(=O)c2ccno2)cc1Cl	.	-26%	8%[9.22 µM]	-14%[10 µM]	?	14µM*
COc1ccc(C2=NN(c3ccccc3)C(=O)/C2=C\c2ccc(O)c(OC)c2)cc1	.	?	-12%	?	.	20µM*
O=C1CCCc2c1cc(C(=O)O)c(=O)n2-c1ccccc1	.	6%	17%[9.22 µM]	8%[10 µM]	?	1%
CC[N+](CC)(CC)CCOc1ccc(/C=C\c2ccccc2)cc1	?	25µM*	.	-16%	.	?
Cc1cccc(-c2nc(CCNC(=O)COc3ccccc3)cs2)c1	.	.	.	.	-4%[46 µM]	.
O=C(O)CSc1nnc(SCc2cccc3ccccc23)s1	16µM*	-2%	13%	-1%	4%	?
O=C(NCc1ccco1)c1cc(-c2ccccn2)nc2ccccc12	-5%	4%	6%	-16%	-2%	-12%
CC(Oc1ccc(Cl)cc1Cl)C(=O)Nc1ccc(N2CCN(C)CC2)cc1 (stereo unspecified)	-18%	3%	17%	-2%[0.074 µM]	-5%	3%
COc1ccc(/C=C/C2=CCN(Cc3ccc(OC)cc3)CC2)cc1	.	28µM*	-32%	-69%	.	-4%
COC(=O)c1c(-c2cccs2)csc1NC(=O)COc1ccccc1	.	.	.	.	2%[46 µM]	.
O=C1OC(/C=C/c2ccc(Cl)cc2)=NC/1=C/c1ccco1	-10%	-7%	1%	-5%[10 µM]	-13%	2µM*
CN1CCN(C(=S)NC(=O)c2ccco2)CC1	.	21%	6%[9.22 µM]	27%[10 µM]	.	-16%
CC(=O)O[C@H]1CC[C@@]2(C)[C@@H](CC[C@H]3[C@H]2CC(=O)[C@@]2(C)[C@@H]3C[C@H]3CC(C)=CC(=O)[C@H]32)C1	-1%	.	.	-4%[10 µM]	.	?
Cn1c(=O)cc(OCCCC(=O)NCc2ccco2)c2ccccc21	20µM*	-4%	33%	-12%	?	20µM*
Cc1nnc2n(Cc3ccccc3)c(=O)c3c4c(sc3n12)COC(C)(C)C4	16µM*	-4%	3%[9.22 µM]	-12%	29%	13µM*
CCOc1ccc(OCCCN(C)C)cc1	-7%	?	-2%	-4%	5%	14µM*
